# Compounds with a hit are over-represented: about 2.3% of the library has one in this group of screens.
# Mcl1 Bid PPI – Mcl-1/Bid binding inhibitors, primary screen, biochemical, TR-FRET, 1536-well | actives 0.97% (n = 220,000) | inhibition, % at 21.7 µM | TR-FRET Mcl-1/Bid-Dy647 peptide binding | AID 1021, 2008 | Induced myeloid leukemia cell differentiation protein Mcl-1 (Homo sapiens), Q07820;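 active = compounds that cut the binding signal by more than half at the single screening dose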;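 also: His-tagged Mcl-1 with europium anti-His antibody binding Bid BH3 peptide; 0% = Mcl-1 plus peptide wells and 100% = peptide-only wells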
# Target sequence (Q07820 whole entry, looked up): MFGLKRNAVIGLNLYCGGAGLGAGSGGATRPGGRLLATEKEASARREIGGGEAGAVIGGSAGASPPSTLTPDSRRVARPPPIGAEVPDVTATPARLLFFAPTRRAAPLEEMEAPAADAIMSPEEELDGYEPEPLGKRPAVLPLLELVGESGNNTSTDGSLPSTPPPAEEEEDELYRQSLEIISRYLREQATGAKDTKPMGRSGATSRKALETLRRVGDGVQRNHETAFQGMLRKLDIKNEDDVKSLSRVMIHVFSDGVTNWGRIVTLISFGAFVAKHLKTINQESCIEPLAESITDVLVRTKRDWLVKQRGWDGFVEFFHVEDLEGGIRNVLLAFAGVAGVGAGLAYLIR
# Bim-Mcl-1 – inhibitors of Bim peptide binding to Mcl-1, primary screen, biochemical, bead-based flow cytometry, multiplex | Induced myeloid leukemia cell differentiation protein Mcl-1 (Homo sapiens), Q07820 | Bim peptide-Mcl-1 binding | inhibition, % at 10 µM | actives 0.1% (n = 190,000) | AID 1009, 2008; in the data active = inhibition above about 40%;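 also: 0% = no compound tracer wells and 100% = peptide blocker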
# GLD-1 TGE inh – GLD-1/TGE RNA complex disruptors, primary screen, biochemical, fluorescence polarization; AID 2280, 2010; purified GLD-1 + fluorescein TGE RNA; inhibition, % at 5.96 µM; Female germline-specific tumor suppressor gld-1 (Caenorhabditis elegans), Q17339; actives 0.44% (n = 320,000);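 active = percent inhibition above a per-plate cutoff, the plate mean of test compounds plus 3 SD, cut at about 30% in these data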;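 also: 0% = DMSO wells with GLD-1 and probe and 100% = wells lacking GLD-1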
# Mcl1-Noxa inh – Mcl-1/Noxa binding inhibitors, primary screen, biochemical, TR-FRET, 1536-well | inhibition, % at 21.7 µM | AID 1022, 2008 | TR-FRET Mcl-1/Noxa peptide binding, 2 h | Induced myeloid leukemia cell differentiation protein Mcl-1 (Homo sapiens), Q07820 | actives 1.5% (n = 220,000);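 active = compounds that cut the protein-peptide binding signal by more than 50% relative to plate controls in a single-dose test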;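 also: His-tagged Mcl-1 with rhodamine Noxa BH3 peptide and terbium anti-His antibody; 0% = Mcl-1 plus Noxa peptide wells and 100% = peptide-only wells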
# MCL1 BIM primary – inhibitors of MCL1 binding to BIM-BH3, primary screen, biochemical, fluorescence polarization. GST-MCL1 / FITC-Bim-BH3 fluorescence polarization. inhibition, % at 10.9 µM. actives 0.68% (n = 320,000). AID 2057, 2009;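 active = inhibition above the mean inhibition of all tested compounds plus 3 SD, set per campaign, cut at about 40% in these data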;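 also: 0% = DMSO wells and 100% = unlabeled Bim-BH3 peptide control; higher means more loss of mP so more displacement of Bim peptide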
# BCLXL inh – inhibitors of human Bcl-xL, primary screen, biochemical, fluorescence polarization, HTS. AID 2129, 2009. inhibition, % at 10.9 µM. Bcl-2-like protein 1 (Homo sapiens), Q07817. GST-Bcl-xL / FITC-Bim BH3 peptide fluorescence polarization. actives 0.7% (n = 320,000);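 active = inhibition above the mean of all tested compounds plus 3 SD, cutoff set per campaign, cut at about 30% in these data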;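 also: 0% = DMSO wells and 100% = unlabeled Bim-BH3 peptide competitor; inhibitors lower millipolarization by displacing the labeled peptide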
# BCLXL inh confirm – Bcl-xL inhibitors blocking Bim BH3 binding, confirmation, counter-screen for MCL1 inhibitor project, biochemical, fluorescence polarization; GST-Bcl-xL / FITC-Bim BH3 peptide FP binding; shares compounds with MCL1 BIM primary; inhibition, % at 10.9 µM; actives 54% (n = 1,700);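 active = inhibition above a cutoff equal to the mean inhibition of all tested compounds plus 3 SD, cut at about 30% in these data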;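 also: 0% = DMSO wells and 100% = unlabeled Bim BH3 control peptide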
# MCL1 BIM confirm – inhibitors of MCL1 binding to BIM-BH3, confirmation, biochemical, fluorescence polarization, triplicate | inhibition, % at 10.9 µM | AID 2168, 2009 | actives 61% (n = 1,700) | GST-MCL1 / FITC-Bim-BH3 fluorescence polarization | shares compounds with MCL1 BIM primary;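 active = inhibition above the average of all tested compounds plus 3 SD, cut at about 40% in these data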;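 also: 0% = DMSO wells and 100% = unlabeled Bim-BH3 control peptide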
# GLD-1 TGE cf – GLD-1/TGE RNA binding inhibitors, retest, confirmation, biochemical, fluorescence polarization, triplicate. shares compounds with GLD-1 TGE inh. GLD-1/FL-TGE RNA fluorescence polarization. inhibition, % at 5.96 µM. actives 10% (n = 550);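 active = average inhibition across triplicates above the hit cutoff set in the primary screen, cut at about 32% in these data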;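 also: 0% = GLD-1 with RNA probe and DMSO and 100% = wells lacking GLD-1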
# Numbers without * were called inactive; x = no result shown; + = active, no number.
SMILES,Mcl1 Bid PPI,Bim-Mcl-1,GLD-1 TGE inh,Mcl1-Noxa inh,MCL1 BIM primary,BCLXL inh,BCLXL inh confirm,MCL1 BIM confirm,GLD-1 TGE cf
O=C(Nc1nc2ccccc2s1)c1cccc(S(=O)(=O)N2CCc3ccccc32)c1,-5,x,-12,-24,-2,-5,x,x,x
COc1ccc(C(=O)NCCCOC(C)C)cc1OC1CCN(C(C)=O)CC1,x,x,9,x,2,2,x,x,x
O=C(N/N=C/c1ccc(-c2ccccc2[N+](=O)[O-])o1)c1cncc(Br)c1,-17,30,7,21,19,23,x,x,x
Cc1cc[n+](-c2[nH]c(=O)sc2/C=N/NC([S-])=Nc2ccccc2)cc1,-64,-6,116*,10,164*,139*,128*,128*,x
NC(=O)/C(=C/c1ccco1)C(N)=S,-10,x,50*,25,116*,86*,21,18,-5
CCOC(=O)N1CCc2c(sc(NC(=O)CCS(=O)(=O)c3ccccc3)c2C(N)=O)C1,x,x,17,x,48*,10,13,18,x
N#CC1(C#N)COC23CCCCC2C1(C#N)C(=N)O3 (stereo unspecified),-32,0,45*,12,78*,68*,16,15,-4
O=C(COC(=O)c1ccc(Br)o1)Nc1ncc([N+](=O)[O-])s1,x,x,-2,x,35,13,x,x,x
COc1ccc(Cn2c(=N)c(C(=O)NC3CCCCC3)cc3c(=O)n4ccccc4nc32)cc1,x,x,2,x,-3,2,x,x,x
O=C(Cn1ccc2cc(S(=O)(=O)N3CCCC3)ccc21)NCCc1ccccc1,x,x,4,x,7,3,x,x,x
CCc1noc(C)c1C(=O)Nc1cc(S(=O)(=O)N(CC)CC)ccc1N1CCOCC1,x,x,-6,x,1,2,x,x,x
O=C1NC(=S)CN1c1ccccc1,-34,x,69*,-11,79*,70*,26,30,-3
Cn1c(=O)cc2c3c(c(N4CCCCC4)ccc31)C(=O)c1ccccc1-2,-38,x,82*,26,152*,147*,112*,143*,46*
O=C(CCO)c1ccc(O)cc1,-23,-5,16,78*,75*,17,37*,80*,x
O=C(NCC(=O)N1CC=C(c2ccccc2)CC1)c1ccc(F)cc1,x,x,1,x,x,x,x,x,x
Cc1cc2ccccc2n1CCNC(=O)COc1ccccc1,-38,1,72*,6,63*,41*,26,28,11
CC(C)[C@H](NC(=O)c1ccccc1F)C(=O)NC1CCCCCCC1,x,x,2,x,x,x,x,x,x
CCN(CC)C(=O)C1=C(C)NC(=O)NC1c1ccccc1F (stereo unspecified),-18,0,40*,8,66*,51*,23,27,6
CSc1c(C#N)c(N)nc2sc(C(=O)c3ccccc3)c(N)c12,-38,x,33*,6,58*,51*,71*,87*,21
COc1ccccc1CNCC(=O)Nc1ccc(N(C)C)cc1,x,x,50*,x,86*,71*,61*,61*,-2

# High-throughput results deposited in PubChem by several laboratories.
